# Measured values from paper PMC7862700, “An all-to-all approach to the identification of sequence-specific readers for epigenetic DNA modifications on cytosine”.
# Experiments:
# Assay in all cases: DAPPL (digital affinity profiling via proximity ligation, sequencing); 10 mM Tris-HCl pH 7.5, 50 mM NaCl, 1 mM DTT, 4% glycerol, room temperature, 30 min; GST-TFs on glutathione beads, 16-mer random dsDNA library, 0.1% formaldehyde crosslink after washing; high values mean tight binding
# FEV = target: T1, FEV (Homo sapiens, UniProt Q99581 1-238); conditions: protein: recombinant; tags: N-terminal GST; dsDNA, one strand shown
# T1 sequence: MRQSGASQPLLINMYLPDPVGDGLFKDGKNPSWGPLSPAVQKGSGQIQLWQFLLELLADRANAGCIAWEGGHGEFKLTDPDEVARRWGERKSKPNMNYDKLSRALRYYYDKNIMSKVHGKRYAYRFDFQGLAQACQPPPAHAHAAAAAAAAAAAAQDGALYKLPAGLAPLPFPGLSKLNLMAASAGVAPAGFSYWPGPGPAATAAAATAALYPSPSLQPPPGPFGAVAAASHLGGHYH
# Outline: (§1)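 Binding signal is defined as a hexamer's read frequency for one factor over its frequency for the tag-only sample. To obtain reads, GST-fused human transcription factors were expressed in yeast, captured on glutathione beads, barcoded with DNA and pooled with that sample. Pools met 200 nmole of a 16-mer random double-stranded DNA library in Tris/NaCl/DTT/glycerol buffer for 30 min at room temperature before washing, 0.1% formaldehyde crosslinking, proximity ligation (BsaI/T4 ligase, 1 h, 37 °C), PCR and Illumina NextSeq500 sequencing.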
# ETV5 = ETV5 (Homo sapiens, UniProt P41161 1-510); conditions: protein: recombinant; tags: N-terminal GST; dsDNA, one strand shown
# Outline: as §1
# HSF1 = HSF1 (Homo sapiens, UniProt Q00613 1-529); conditions: protein: recombinant; tags: N-terminal GST; chain copies: 3; dsDNA, one strand shown
# Outline: as §1
# SPIC = target: T2, SPIC (Homo sapiens, UniProt Q8N5J4 1-248); conditions: protein: recombinant; tags: N-terminal GST; dsDNA, one strand shown
# T2 sequence: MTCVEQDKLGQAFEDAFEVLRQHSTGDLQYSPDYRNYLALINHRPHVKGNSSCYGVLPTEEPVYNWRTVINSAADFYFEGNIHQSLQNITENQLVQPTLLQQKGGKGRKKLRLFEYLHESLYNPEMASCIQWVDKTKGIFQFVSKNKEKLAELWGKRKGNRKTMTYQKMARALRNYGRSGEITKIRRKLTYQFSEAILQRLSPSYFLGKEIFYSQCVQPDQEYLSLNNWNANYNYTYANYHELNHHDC
# Outline: as §1
# ELF4 = ELF4 (Homo sapiens, UniProt Q99607 1-663); conditions: protein: recombinant; tags: N-terminal GST; dsDNA, one strand shown
# Outline: as §1
# ELK4 = target: T3, ELK4 (Homo sapiens, UniProt P28324-2 1-405); conditions: protein: recombinant; tags: N-terminal GST; dsDNA, one strand shown
# T3 sequence: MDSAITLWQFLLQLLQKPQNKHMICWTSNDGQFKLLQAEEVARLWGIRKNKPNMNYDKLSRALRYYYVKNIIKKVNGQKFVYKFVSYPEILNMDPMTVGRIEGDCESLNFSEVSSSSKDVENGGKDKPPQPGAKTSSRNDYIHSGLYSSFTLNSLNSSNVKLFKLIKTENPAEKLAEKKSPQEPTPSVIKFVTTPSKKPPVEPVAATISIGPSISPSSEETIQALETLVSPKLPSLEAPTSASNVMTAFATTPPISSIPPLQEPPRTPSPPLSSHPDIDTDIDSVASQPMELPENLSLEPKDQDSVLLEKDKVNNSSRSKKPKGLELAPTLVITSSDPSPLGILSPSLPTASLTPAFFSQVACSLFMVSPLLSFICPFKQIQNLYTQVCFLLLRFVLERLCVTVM
# Outline: as §1
# ETV2 = target: T4, ETV2 (Homo sapiens, UniProt O00321 1-342); conditions: protein: recombinant; tags: N-terminal GST; dsDNA, one strand shown
# T4 sequence: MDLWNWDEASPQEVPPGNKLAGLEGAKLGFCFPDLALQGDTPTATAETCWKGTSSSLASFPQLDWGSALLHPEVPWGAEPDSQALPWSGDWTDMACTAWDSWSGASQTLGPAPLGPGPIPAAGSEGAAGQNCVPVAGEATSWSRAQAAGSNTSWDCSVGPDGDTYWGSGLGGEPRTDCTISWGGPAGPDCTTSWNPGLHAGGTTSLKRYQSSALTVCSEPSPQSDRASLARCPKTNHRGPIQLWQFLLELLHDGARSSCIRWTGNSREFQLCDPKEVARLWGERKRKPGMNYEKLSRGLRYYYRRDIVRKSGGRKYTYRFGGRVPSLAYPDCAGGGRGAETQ
# Outline: as §1
# ELF3 = target: T5, ELF3 (Homo sapiens, UniProt P78545 1-371); conditions: protein: recombinant; tags: N-terminal GST; dsDNA, one strand shown
# T5 sequence: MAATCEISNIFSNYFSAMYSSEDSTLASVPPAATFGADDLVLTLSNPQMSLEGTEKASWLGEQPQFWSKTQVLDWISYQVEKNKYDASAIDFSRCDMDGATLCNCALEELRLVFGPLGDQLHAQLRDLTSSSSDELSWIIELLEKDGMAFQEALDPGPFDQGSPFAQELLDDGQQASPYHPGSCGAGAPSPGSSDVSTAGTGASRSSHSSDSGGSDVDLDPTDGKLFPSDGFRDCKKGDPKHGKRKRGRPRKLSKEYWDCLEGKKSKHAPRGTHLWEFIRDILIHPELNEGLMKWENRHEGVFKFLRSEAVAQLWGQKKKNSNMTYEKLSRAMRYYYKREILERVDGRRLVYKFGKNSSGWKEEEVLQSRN
# Outline: as §1
# CRX = CRX (Homo sapiens, UniProt O43186 1-299); conditions: protein: recombinant; tags: N-terminal GST; dsDNA, one strand shown
# Outline: as §1
# ETV1 = ETV1 (Homo sapiens, UniProt P50549 1-477); conditions: protein: recombinant; tags: N-terminal GST; dsDNA, one strand shown
# Outline: as §1
# ERF = target: T6, ERF (Homo sapiens, UniProt P50548 1-548); conditions: protein: recombinant; tags: N-terminal GST; dsDNA, one strand shown
# T6 sequence: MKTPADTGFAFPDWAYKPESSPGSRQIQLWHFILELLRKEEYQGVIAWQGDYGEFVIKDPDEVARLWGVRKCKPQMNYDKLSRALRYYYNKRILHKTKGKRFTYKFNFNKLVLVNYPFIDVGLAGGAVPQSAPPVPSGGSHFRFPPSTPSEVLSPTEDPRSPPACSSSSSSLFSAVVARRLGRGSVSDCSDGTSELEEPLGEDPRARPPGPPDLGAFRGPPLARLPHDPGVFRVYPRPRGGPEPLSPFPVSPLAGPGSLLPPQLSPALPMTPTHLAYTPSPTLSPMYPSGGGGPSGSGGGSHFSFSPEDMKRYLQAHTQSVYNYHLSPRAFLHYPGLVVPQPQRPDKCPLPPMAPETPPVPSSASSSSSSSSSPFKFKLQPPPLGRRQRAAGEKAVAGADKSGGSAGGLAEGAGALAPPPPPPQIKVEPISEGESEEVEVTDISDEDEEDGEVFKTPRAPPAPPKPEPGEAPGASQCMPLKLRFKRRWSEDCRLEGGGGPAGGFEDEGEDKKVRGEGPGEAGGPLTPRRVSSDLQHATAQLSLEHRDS
# Outline: as §1
# ETV3L = target: T7, ETV3L (Homo sapiens, UniProt Q6ZN32 1-361); conditions: protein: recombinant; tags: N-terminal GST; dsDNA, one strand shown
# T7 sequence: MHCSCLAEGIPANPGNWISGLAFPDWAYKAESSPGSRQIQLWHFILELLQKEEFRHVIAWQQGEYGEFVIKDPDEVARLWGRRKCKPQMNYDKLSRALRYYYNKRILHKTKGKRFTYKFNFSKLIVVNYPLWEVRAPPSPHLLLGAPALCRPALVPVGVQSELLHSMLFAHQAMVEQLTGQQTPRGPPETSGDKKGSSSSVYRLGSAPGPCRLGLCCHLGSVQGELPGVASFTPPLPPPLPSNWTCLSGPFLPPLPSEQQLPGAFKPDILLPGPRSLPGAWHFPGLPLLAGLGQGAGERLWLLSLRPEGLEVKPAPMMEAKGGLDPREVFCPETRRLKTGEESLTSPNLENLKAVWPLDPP
# Outline: as §1
# ETS2 = target: T8, ETS2 (Homo sapiens, UniProt P15036 1-469); conditions: protein: recombinant; tags: N-terminal GST; dsDNA, one strand shown
# T8 sequence: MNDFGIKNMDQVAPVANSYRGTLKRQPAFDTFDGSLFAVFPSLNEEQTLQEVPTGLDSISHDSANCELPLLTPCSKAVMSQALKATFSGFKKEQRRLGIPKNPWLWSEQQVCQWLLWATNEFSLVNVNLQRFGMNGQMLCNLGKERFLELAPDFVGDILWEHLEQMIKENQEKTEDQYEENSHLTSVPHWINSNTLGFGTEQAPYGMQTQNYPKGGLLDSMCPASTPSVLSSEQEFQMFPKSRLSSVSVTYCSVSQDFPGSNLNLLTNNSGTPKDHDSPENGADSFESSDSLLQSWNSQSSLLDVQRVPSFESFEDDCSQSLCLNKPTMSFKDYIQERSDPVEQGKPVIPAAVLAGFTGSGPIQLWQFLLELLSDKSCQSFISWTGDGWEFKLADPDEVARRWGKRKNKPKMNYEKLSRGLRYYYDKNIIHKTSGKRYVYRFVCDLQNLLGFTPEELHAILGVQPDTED
# Outline: as §1
# SPDEF = target: T9, SPDEF (Homo sapiens, UniProt O95238 1-335); conditions: protein: recombinant; tags: N-terminal GST; dsDNA, one strand shown
# T9 sequence: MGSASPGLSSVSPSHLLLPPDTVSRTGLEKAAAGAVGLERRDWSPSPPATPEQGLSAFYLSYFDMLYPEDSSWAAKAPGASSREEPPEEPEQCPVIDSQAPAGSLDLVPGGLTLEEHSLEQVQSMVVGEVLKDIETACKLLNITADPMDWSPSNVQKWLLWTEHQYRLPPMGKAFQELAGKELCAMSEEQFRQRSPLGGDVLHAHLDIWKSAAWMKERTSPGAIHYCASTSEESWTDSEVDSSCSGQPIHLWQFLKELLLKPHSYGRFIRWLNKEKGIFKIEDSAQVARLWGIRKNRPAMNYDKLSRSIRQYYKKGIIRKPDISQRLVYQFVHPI
# Outline: as §1
# ETV7 = target: T10, ETV7 (Homo sapiens, UniProt Q9Y603 1-341); conditions: protein: recombinant; tags: N-terminal GST; dsDNA, one strand shown
# T10 sequence: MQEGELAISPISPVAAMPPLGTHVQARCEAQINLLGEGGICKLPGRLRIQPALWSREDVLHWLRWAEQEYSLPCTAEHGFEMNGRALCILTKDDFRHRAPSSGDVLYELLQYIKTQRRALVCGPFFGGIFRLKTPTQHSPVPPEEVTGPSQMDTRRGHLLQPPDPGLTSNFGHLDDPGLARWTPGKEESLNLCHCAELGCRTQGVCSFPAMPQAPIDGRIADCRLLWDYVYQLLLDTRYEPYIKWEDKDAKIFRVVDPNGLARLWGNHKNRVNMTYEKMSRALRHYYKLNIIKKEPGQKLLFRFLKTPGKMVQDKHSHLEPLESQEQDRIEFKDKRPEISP
# Outline: as §1
# ELF5 = target: T11, ELF5 (Homo sapiens, UniProt Q9UKW6-2 1-255); conditions: protein: recombinant; tags: N-terminal GST; dsDNA, one strand shown
# T11 sequence: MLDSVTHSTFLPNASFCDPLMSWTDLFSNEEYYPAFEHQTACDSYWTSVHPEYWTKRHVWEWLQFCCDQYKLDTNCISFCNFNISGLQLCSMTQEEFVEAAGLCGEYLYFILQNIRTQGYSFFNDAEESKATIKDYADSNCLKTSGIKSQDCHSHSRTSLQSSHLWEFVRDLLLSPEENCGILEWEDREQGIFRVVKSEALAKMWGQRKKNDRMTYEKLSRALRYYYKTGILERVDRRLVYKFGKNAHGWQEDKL
# Outline: as §1
# ETV3 = target: T12, ETV3 (Homo sapiens, UniProt P41162-2 1-143); conditions: protein: recombinant; tags: N-terminal GST; dsDNA, one strand shown
# T12 sequence: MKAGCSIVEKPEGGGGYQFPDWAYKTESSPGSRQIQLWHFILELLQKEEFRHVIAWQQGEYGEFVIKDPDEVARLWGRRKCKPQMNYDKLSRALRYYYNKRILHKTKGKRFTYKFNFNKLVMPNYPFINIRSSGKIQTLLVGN
# Outline: as §1
# ETV6 = ETV6 (Homo sapiens, UniProt P41212 1-452); conditions: protein: recombinant; tags: N-terminal GST; dsDNA, one strand shown
# Outline: as §1
# Sequence of ELF4 (Q99607 whole entry): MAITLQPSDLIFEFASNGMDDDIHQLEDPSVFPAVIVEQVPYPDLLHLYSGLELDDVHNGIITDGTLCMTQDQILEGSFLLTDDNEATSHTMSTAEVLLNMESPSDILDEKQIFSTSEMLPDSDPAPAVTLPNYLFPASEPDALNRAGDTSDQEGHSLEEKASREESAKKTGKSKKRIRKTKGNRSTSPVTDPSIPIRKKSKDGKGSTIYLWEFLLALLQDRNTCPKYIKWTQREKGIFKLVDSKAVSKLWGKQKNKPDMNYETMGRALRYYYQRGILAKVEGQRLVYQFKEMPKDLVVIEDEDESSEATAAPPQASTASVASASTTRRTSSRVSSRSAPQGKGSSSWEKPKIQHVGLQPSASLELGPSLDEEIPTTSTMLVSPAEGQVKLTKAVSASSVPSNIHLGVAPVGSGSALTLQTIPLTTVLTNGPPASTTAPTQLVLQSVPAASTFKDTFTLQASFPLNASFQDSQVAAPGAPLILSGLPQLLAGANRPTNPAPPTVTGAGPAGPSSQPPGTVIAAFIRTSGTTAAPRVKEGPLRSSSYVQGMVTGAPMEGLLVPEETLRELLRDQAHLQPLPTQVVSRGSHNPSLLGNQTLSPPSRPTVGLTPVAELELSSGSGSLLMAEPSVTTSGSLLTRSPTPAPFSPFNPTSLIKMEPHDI
# Sequence of ETV1 (P50549 whole entry): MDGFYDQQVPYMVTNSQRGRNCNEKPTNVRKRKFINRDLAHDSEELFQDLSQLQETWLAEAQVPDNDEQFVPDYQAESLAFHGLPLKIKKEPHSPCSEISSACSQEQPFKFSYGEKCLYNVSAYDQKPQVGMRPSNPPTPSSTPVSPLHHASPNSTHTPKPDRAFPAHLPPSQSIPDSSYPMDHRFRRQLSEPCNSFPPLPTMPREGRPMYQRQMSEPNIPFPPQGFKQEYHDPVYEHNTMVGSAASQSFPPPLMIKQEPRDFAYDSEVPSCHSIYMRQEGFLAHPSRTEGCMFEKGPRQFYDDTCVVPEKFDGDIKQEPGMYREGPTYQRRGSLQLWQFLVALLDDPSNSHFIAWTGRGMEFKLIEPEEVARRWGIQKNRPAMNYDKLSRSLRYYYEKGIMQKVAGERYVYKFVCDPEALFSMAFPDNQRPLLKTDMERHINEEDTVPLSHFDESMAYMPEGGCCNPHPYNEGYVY
# Sequence of ETV5 (P41161 whole entry): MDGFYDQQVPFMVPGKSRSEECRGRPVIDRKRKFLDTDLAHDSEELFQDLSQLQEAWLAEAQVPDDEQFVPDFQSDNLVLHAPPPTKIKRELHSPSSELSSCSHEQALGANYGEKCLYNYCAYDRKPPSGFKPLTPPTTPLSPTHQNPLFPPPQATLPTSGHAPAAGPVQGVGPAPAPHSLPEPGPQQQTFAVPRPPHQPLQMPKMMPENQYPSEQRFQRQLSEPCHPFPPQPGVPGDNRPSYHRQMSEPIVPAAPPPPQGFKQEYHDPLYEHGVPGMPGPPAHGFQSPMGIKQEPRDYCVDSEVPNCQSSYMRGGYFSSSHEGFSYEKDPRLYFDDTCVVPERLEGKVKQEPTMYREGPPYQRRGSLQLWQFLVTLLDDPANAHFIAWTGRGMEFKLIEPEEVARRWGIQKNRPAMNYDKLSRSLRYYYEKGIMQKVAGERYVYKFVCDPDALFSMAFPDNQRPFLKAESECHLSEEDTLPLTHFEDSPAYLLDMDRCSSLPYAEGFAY
# Sequence of ETV6 (P41212 whole entry): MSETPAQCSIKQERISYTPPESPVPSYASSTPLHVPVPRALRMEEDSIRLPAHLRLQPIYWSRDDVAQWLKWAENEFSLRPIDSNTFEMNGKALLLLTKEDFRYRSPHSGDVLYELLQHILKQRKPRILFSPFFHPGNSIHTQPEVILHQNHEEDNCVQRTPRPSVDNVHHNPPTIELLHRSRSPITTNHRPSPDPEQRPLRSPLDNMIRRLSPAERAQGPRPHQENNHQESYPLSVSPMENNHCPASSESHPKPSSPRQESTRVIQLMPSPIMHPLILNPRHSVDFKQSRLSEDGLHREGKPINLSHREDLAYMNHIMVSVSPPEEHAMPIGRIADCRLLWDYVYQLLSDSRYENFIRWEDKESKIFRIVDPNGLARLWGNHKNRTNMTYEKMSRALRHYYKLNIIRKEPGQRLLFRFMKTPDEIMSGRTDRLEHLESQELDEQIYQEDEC
# Sequence of HSF1 (Q00613 whole entry): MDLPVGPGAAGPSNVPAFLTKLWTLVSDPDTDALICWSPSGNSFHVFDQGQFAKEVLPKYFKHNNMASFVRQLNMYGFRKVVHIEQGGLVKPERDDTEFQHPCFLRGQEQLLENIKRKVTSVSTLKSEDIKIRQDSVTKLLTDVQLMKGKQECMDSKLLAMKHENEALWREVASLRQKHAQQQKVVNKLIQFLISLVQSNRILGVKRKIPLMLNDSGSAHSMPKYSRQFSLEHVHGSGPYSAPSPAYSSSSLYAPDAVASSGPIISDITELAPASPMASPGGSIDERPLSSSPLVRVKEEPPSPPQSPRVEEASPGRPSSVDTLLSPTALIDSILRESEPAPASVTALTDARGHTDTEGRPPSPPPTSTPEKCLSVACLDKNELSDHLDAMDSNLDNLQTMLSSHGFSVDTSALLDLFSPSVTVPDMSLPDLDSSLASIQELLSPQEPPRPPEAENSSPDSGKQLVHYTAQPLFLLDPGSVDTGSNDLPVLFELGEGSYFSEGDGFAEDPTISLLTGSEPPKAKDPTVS
# Sequence of CRX (O43186 whole entry): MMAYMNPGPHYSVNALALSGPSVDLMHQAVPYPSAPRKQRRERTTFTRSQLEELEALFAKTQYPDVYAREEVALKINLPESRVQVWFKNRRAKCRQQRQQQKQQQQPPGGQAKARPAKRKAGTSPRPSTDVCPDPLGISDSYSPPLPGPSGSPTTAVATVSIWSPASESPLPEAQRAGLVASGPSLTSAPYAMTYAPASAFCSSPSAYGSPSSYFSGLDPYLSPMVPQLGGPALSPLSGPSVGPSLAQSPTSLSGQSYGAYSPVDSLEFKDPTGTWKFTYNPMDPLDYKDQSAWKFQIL
sequence,measurement,setting,value
CCCATT,binding signal,FEV,"1.28 fold enrichment (6-mer frequency, TF over GST control)"
same,binding signal,ETV5,"1.38 fold enrichment (6-mer frequency, TF over GST control)"
same,binding signal,HSF1,"1.15 fold enrichment (6-mer frequency, TF over GST control)"
same,binding signal,SPIC,"1.43 fold enrichment (6-mer frequency, TF over GST control)"
same,binding signal,ELF4,"1.23 fold enrichment (6-mer frequency, TF over GST control)"
same,binding signal,ELK4,"1.26 fold enrichment (6-mer frequency, TF over GST control)"
same,binding signal,ETV2,"1.56 fold enrichment (6-mer frequency, TF over GST control)"
same,binding signal,ELF3,"1.22 fold enrichment (6-mer frequency, TF over GST control)"
same,binding signal,CRX,"1.19 fold enrichment (6-mer frequency, TF over GST control)"
same,binding signal,ETV1,"1.25 fold enrichment (6-mer frequency, TF over GST control)"
same,binding signal,ERF,"1.32 fold enrichment (6-mer frequency, TF over GST control)"
same,binding signal,ETV3L,"1.3 fold enrichment (6-mer frequency, TF over GST control)"
same,binding signal,ETS2,"1.43 fold enrichment (6-mer frequency, TF over GST control)"
same,binding signal,SPDEF,"1.19 fold enrichment (6-mer frequency, TF over GST control)"
same,binding signal,ETV7,"1.38 fold enrichment (6-mer frequency, TF over GST control)"
same,binding signal,ELF5,"1.4 fold enrichment (6-mer frequency, TF over GST control)"
same,binding signal,ETV3,"1.24 fold enrichment (6-mer frequency, TF over GST control)"
same,binding signal,ETV6,"1.29 fold enrichment (6-mer frequency, TF over GST control)"
